# Experimental data published in the supplement of paper PMC11006884.
# Of roughly 6,500 targets only a part is listed; those with a hit were picked by preference. About 2% of all pairs of compound and target were hits. Unmarked numbers belong to inactive results.
# Compound: COC(=O)C#Cc1ccccc1 [methyl 3-phenylpropiolate]
# Experiment: log2 ratio of iodoacetamide-alkyne labeling of the cysteine site, DMSO over compound (competition); higher = stronger covalent engagement of the cysteine by the compound, active = 1 or more
# Settings: 500 µM; treatment time 1 h; system: HEK293T cell lysate
# In short: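 The log2 competition ratio per cysteine is defined as mean reporter intensity in control channels over mean reporter intensity in compound channels. Lysate from HEK293T cells (2 mg/mL) received electrophile (500 µM) or vehicle for 1 h at ambient temperature, followed by iodoacetamide alkyne for 1 h. Samples were clicked to sCIP-TMT reagents, pooled, trypsin-digested overnight at 37 °C, streptavidin-enriched, acid-eluted and run on Orbitrap Eclipse LC-MS/MS with FAIMS, with quantification in FragPipe. Three replicates with duplicate channels were used, and any cysteine quantified in only one replicate was excluded.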
# Chain of UniProt Q9UNE7 (Q9UNE7 whole entry, looked up): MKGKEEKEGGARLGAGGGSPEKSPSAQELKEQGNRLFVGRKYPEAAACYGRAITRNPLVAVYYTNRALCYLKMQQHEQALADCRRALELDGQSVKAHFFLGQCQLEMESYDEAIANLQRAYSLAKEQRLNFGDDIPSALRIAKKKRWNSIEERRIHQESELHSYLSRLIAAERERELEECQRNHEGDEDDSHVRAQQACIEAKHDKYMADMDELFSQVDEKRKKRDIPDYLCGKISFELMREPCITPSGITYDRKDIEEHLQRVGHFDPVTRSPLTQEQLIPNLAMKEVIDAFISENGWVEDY
# Chain of UniProt Q9ULT8 (Q9ULT8 whole entry, looked up): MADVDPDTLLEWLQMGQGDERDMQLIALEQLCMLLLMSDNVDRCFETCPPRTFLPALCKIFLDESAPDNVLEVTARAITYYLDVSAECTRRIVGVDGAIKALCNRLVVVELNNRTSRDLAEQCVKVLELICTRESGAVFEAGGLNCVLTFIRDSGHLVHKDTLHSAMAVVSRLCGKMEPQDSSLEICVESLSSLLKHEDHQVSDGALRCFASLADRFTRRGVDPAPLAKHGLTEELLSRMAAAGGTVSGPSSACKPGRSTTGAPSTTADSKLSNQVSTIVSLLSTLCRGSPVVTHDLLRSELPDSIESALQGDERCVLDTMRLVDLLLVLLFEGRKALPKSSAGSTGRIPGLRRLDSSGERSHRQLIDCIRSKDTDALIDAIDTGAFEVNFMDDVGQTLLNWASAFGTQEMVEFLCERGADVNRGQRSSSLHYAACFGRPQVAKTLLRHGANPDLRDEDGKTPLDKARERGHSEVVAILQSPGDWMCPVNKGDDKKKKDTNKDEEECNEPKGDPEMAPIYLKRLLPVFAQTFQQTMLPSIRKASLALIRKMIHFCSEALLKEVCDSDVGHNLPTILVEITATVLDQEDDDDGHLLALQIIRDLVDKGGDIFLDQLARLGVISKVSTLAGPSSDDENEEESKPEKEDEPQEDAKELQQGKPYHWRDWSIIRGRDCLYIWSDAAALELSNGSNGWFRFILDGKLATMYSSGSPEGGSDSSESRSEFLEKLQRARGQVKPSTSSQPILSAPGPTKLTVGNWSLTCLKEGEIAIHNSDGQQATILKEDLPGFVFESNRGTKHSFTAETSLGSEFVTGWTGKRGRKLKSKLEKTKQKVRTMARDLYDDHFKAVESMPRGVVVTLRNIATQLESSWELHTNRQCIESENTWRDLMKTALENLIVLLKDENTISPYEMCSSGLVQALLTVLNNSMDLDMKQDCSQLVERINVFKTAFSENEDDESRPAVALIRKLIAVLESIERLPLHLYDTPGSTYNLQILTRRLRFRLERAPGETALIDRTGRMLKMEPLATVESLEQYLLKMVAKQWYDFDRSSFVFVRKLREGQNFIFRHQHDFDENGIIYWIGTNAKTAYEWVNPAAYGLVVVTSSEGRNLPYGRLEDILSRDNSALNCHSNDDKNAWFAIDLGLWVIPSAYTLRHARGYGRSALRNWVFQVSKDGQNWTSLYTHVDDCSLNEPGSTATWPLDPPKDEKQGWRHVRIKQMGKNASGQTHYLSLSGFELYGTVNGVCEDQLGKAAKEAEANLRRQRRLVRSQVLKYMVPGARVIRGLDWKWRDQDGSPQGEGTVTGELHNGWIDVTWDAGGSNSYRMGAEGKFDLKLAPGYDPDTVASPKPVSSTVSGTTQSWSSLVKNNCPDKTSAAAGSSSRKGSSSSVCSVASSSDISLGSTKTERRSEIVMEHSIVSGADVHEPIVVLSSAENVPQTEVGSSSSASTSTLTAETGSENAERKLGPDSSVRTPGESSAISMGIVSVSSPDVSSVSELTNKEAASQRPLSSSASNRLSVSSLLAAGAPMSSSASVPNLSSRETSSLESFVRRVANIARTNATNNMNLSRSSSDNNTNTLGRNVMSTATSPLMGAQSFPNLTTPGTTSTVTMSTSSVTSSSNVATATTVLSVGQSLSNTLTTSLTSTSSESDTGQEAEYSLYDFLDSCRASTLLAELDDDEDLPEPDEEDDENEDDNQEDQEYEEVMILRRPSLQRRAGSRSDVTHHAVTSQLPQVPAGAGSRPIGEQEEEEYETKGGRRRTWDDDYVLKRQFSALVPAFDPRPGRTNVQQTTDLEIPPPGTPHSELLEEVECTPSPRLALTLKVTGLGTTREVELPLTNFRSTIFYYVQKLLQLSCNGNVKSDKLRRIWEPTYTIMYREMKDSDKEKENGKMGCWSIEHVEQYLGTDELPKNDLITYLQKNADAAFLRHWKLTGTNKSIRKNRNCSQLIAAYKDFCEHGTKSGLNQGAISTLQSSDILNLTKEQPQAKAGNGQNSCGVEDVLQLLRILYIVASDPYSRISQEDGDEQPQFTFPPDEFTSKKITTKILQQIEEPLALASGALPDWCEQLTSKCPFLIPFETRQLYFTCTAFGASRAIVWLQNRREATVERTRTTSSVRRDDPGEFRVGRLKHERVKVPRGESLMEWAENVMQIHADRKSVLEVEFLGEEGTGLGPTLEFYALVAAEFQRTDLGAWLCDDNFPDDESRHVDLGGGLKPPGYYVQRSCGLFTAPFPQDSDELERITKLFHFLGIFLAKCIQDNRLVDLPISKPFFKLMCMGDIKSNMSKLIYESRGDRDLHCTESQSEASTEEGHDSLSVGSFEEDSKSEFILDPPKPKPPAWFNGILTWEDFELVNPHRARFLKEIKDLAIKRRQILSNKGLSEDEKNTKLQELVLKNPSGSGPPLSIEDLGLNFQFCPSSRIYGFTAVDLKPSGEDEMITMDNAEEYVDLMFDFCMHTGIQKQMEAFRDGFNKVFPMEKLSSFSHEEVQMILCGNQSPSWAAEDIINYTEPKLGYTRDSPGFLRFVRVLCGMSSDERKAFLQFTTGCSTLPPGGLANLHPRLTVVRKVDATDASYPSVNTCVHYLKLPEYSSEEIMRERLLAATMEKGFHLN
# Chain of UniProt Q9ULW0 (Q9ULW0 whole entry, looked up): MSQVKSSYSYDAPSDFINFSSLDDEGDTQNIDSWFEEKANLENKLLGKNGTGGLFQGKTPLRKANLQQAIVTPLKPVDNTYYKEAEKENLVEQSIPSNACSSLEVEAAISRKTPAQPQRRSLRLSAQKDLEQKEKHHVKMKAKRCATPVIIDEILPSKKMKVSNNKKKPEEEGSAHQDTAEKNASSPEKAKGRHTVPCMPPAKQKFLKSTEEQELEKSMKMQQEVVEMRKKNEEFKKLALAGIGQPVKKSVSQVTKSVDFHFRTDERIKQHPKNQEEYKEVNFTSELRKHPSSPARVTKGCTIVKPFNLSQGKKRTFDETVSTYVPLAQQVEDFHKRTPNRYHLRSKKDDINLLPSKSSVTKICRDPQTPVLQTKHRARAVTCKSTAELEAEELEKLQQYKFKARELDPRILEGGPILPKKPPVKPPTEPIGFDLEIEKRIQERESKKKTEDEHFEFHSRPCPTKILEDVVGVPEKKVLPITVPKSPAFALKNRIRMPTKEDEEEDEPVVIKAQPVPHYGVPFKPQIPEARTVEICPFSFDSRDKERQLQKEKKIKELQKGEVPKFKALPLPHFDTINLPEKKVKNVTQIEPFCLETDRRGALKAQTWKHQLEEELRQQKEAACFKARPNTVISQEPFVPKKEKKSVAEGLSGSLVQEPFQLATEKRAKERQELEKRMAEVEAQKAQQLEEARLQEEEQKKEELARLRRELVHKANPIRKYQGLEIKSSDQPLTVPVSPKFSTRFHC
# Chain of UniProt Q9BUJ2 (Q9BUJ2 whole entry, looked up): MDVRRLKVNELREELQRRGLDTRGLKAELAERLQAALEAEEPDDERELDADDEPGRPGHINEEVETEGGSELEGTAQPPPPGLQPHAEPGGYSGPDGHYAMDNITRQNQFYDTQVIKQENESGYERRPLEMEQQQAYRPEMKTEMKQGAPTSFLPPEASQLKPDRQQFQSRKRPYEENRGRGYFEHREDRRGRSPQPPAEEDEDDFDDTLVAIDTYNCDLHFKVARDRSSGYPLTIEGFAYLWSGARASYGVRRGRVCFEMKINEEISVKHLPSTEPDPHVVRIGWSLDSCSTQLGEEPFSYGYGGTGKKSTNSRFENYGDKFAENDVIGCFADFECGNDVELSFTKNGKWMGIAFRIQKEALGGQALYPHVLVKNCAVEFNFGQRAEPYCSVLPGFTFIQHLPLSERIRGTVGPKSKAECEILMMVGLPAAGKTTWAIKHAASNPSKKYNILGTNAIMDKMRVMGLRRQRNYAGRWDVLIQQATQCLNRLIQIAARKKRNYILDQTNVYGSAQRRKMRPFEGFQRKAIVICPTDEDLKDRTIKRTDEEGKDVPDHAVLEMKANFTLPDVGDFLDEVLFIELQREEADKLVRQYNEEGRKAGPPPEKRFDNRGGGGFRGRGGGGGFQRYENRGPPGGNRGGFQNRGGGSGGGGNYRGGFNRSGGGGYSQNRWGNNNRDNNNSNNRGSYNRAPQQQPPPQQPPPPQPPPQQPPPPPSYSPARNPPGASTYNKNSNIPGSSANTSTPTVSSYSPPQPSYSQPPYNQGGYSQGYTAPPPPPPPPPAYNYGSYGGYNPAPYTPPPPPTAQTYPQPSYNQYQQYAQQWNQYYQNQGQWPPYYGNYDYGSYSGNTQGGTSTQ
# Chain of UniProt Q9UGV2 (Q9UGV2 whole entry, looked up): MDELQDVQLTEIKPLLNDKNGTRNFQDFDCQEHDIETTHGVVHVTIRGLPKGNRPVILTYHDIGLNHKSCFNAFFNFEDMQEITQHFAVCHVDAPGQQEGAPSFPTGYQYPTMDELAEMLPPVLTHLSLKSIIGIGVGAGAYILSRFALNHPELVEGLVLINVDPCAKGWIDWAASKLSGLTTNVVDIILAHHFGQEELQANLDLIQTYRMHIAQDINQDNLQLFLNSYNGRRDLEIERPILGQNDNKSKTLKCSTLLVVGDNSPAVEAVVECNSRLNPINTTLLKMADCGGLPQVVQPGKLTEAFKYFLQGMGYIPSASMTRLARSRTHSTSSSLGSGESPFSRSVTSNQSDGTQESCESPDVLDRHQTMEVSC
# Chain of UniProt Q9NVP2 (Q9NVP2 whole entry, looked up): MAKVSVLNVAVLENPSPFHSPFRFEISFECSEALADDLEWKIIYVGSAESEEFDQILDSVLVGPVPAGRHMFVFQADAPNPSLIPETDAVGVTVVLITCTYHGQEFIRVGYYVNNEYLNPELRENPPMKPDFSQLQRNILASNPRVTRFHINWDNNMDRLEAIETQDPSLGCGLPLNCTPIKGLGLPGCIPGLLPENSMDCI
row,Target,log2 ratio of iodoacetamide-alkyne labeling
1,UniProt Q9BYG3_C237,0.515
2,RNF126 C229 (UniProt Q9BV68),-0.457
3,MED17 C110 (UniProt Q9NVC6),0.34
4,STX8 C14 (UniProt Q9UNK0),-0.148
5,HECTD1 C1368 (UniProt Q9ULT8),0.751
6,RPRD1B C234 (UniProt Q9NQG5),0.513
7,STRN4 C337 (UniProt Q9NRL3),0.488
8,RBM27 C776 (UniProt Q9P2N5),0.232
9,UPF2 C1107 (UniProt Q9HAU5),0.18
10,UniProt Q9NVH0_C284,0.123
11,REXO4 C382 (UniProt Q9GZR2),1.23 (active)
12,FAM169A C138 (UniProt Q9Y6X4),0.201
13,STUB1 C199 (UniProt Q9UNE7),0.493
14,PRR12 C322 (UniProt Q9ULL5),0.259
15,UniProt Q9Y312_C156,0.41
16,TPX2 C145 (UniProt Q9ULW0),0.384
17,HEG1 C1360 (UniProt Q9ULI3),1.36 (active)
18,MBD1 C57 (UniProt Q9UIS9),0.0108
19,UniProt Q9Y678_C129,0.51
20,DDA1 C25 (UniProt Q9BW61),0.36

row,Target,log2 ratio of iodoacetamide-alkyne labeling
1,NFU1 C210 (UniProt Q9UMS0),1.06 (active)
2,RCC2 C428 (UniProt Q9P258),0.696
3,DCTN4 C41 (UniProt Q9UJW0),0.309
4,PPME1 C386 (UniProt Q9Y570),1.48 (active)
5,MRPL44 C53 (UniProt Q9H9J2),-0.0312
6,NDRG3 C290 (UniProt Q9UGV2),-0.105
7,MDN1 C172 (UniProt Q9NU22),0.0689
8,GPHN C26 (UniProt Q9NQX3),-0.0135
9,SEC63 C366 (UniProt Q9UGP8),-0.163
10,RAB3GAP2 C67 (UniProt Q9H2M9),0.306
11,DLGAP4 C726 (UniProt Q9Y2H0),0.74
12,JMJD4 C101 (UniProt Q9H9V9),0.898
13,ALG5 C194 (UniProt Q9Y673),0.233
14,LRRC40 C227 (UniProt Q9H9A6),0.34
15,HNRNPUL1 C291 (UniProt Q9BUJ2),0.483
16,UBE2O C598 (UniProt Q9C0C9),0.166
17,MYO6 C1236 (UniProt Q9UM54),0.0604
18,UniProt Q9BYG3_C269,0.771
19,PPA2 C161 (UniProt Q9H2U2),-0.42
20,ASF1B C178 (UniProt Q9NVP2),1.22 (active)
